Results on 31 compounds are retold here after PubChem BioAssay (EPA / NIEHS).

As usually defined, the AC50 is the concentration at which the activity in the assay is half-maximal.

SMILES strings stand for the structures. Inconclusive results are not listed. Activity calls are given as the source filed them. How the source made its calls: active means hit-call score of the fitted dose curve at least 0.9, where 1 is the maximum; inconclusive means response in the unintended direction; inactive means score below 0.9.

Chain of chicken Estrogen Receptor (ESR1), ESR1 (gene 396099) (P06212 whole entry, looked up, the tested form may be a part): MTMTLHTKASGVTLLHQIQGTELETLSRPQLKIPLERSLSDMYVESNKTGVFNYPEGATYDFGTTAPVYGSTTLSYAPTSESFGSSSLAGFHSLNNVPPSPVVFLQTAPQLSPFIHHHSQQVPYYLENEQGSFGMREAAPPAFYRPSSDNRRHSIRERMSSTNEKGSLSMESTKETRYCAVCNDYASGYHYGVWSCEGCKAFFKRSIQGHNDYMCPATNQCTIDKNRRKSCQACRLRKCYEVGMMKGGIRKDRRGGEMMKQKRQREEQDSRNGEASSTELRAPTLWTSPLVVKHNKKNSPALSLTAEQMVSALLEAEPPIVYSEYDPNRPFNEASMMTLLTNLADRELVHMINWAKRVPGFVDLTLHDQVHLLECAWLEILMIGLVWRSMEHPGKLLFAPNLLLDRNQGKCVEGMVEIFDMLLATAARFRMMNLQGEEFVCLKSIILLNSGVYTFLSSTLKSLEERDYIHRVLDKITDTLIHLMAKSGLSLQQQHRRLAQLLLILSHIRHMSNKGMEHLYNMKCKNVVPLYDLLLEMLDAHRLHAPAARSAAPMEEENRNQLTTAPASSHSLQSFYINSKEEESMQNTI

One experiment relates to frog Estrogen Receptor (ESR1), gene 398734. The experiment in a line: ATG_frER1_XSP1: Attagene TRANS-FACTORIAL Multi-Species (XSP1) HepG2 Assay for frog Estrogen Receptor (ESR1) (AID 2283777). In a few lines: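 Human hepatoma HepG2 cells carried transiently transfected multiplexed Gal4-driven reporters and were exposed to test chemicals for 24 hours. Transcripts were quantified by fluorescent RT-PCR with capillary electrophoresis, referenced to DMSO.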
Turning to `CCc1cccc(C)c1N(C(=O)CCl)C(C)COC` (configuration not stated), the AC50 was 3.42 µM (active).
As to `C#CC(C)(C)NC(=O)c1cc(Cl)cc(Cl)c1`, the result was inactive.
On to `CCOP(=S)(OCC)Oc1ccc2c(C)c(Cl)c(=O)oc2c1`, for which the outcome was inactive.

In another experiment the test system is zebrafish Estrogen Receptor (ESR2A), gene 317734. The experiment in a line: ATG_zfER2a_XSP1: Attagene TRANS-FACTORIAL Multi-Species (XSP1) HepG2 Assay for zebrafish Estrogen Receptor (ESR2A) (AID 2283778). In a few lines: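 Cells were transfected, dosed for 24 h, then total RNA was isolated. After oligo(dT) reverse transcription, reporter sequences were amplified, FAM-labelled by primer extension, digested with HpaI and sized by capillary electrophoresis; DMSO served as baseline.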
With `CCc1cccc(C)c1N(C(=O)CCl)C(C)COC` (configuration not stated), the outcome was inactive.
As to `C#CC(C)(C)NC(=O)c1cc(Cl)cc(Cl)c1`, the call was inactive.
On to `CCOP(=S)(OCC)Oc1ccc2c(C)c(Cl)c(=O)oc2c1`, for which the compound was classed as inactive.

For a further experiment, the target named is chicken Estrogen Receptor (ESR1), ESR1 (gene 396099) (UniProt P06212). The experiment in a line: ATG_chERa_XSP1: Attagene TRANS-FACTORIAL Multi-Species (XSP1) HepG2 Assay for chicken Estrogen Receptor (ESR1) (AID 2283779). In outline:
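Human liver HepG2, transient MRTU transfection (NR-Gal4 chimeras, GAL4-UAS reporters); 24 h compound exposure; 3 nM 6-alpha-fluorotestosterone in medium. Total RNA → RT-PCR → 6-FAM primer extension → HpaI → CE. Positive direction vs DMSO baseline.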
For `CCc1cccc(C)c1N(C(=O)CCl)C(C)COC` (configuration not stated), the AC50 was 9.46 µM (active).
On to `C#CC(C)(C)NC(=O)c1cc(Cl)cc(Cl)c1`, for which the concentration at half-maximal activity (AC50) was 50 µM (active).
With `CCCOCC(=Nc1ccc(Cl)cc1C(F)(F)F)n1ccnc1`, the compound was classed as inactive.
The same measure, in the same setting: next, `CCOP(=S)(OCC)Oc1ccc2c(C)c(Cl)c(=O)oc2c1`: “inactive”.

A further experiment has as its system turtle Estrogen Receptor (ESR1), gene 101933533. The experiment in a line: ATG_trERa_XSP1: Attagene TRANS-FACTORIAL Multi-Species (XSP1) HepG2 Assay for turtle Estrogen Receptor (ESR1) (AID 2283781). In outline:
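Activity was taken as gain of reporter transcript over DMSO controls. HepG2 cells carrying GAL4-UAS-driven reporters were exposed for 24 h before RNA was extracted and reporter sequences were measured by fluorescence after capillary separation.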
Consider `CCc1cccc(C)c1N(C(=O)CCl)C(C)COC` (configuration not stated), for which the AC50 is 17.4 µM (active).
Still for that read-out and setting: the figure for `C#CC(C)(C)NC(=O)c1cc(Cl)cc(Cl)c1` is 64.3 µM (active).
As to `CCOP(=S)(OCC)Oc1ccc2c(C)c(Cl)c(=O)oc2c1`, the compound was classed as inactive.

System in another experiment: not listed separately
The experiment in a line: ACEA_ER_AUC_viability: ACEA Biosciences xCELLigence Real-Time Cell Analysis on Estrogen Receptor Agonism for Viability (AID 2283782).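 Further: continuous compound exposure with impedance area under curve over 80 h; hit means loss of impedance signal meaning reduced cell growth or viability.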 In a few lines: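 T-47D; phenol red-free RPMI1640 + 10% CS-FBS; 8 conc., 1:4 serial, max 100 uM final, ≤0.5% DMSO; n = 2; continuous exposure; impedance monitored to 80 h post-dose; AUC vs DMSO.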
Take `COc1cccc(C(=O)NN(C(=O)c2cc(C)cc(C)c2)C(C)(C)C)c1C`: the result was inactive.
For the compound `CN(C)NC(=O)CCC(=O)O`, the call was inactive.
As for `CCOP(=S)(OCC)Oc1ccc([N+](=O)[O-])cc1`, the outcome was inactive.
With `Cc1cc(C2CC2)nc(Nc2ccccc2)n1`, the AC50 was 77.3 µM (active).
With `CNC(=O)ON=C(C)SC`, the call was inactive.
On the same count and under the same terms, next, `CNC(=O)Oc1cccc2c1OC(C)(C)O2`: “inactive”.
On to `COP(=O)(OC)OC(Br)C(Cl)(Cl)Br` (configuration not stated), for which the AC50 is 30.7 µM (active).
Take `S=C1NCCN1`: the outcome was inactive.
Still for that read-out and setting: next, `CCc1cccc(C)c1N(C(=O)CCl)C(C)COC` (configuration not stated): “inactive”.
On to `CCCCSP(=O)(SCCCC)SCCCC`, for which the AC50 is 71.4 µM (active).
Regarding `CCCSP(=O)(OCC)Oc1ccc(Br)cc1Cl` (configuration not stated), the AC50 was 38.6 µM (active).
With `O=C(O)c1cc(Oc2ccc(C(F)(F)F)cc2Cl)ccc1[N+](=O)[O-]`, the compound was classed as inactive.
As to `CNC(=O)ON=C(SC)C(=O)N(C)C`, the AC50 was 65.5 µM (active).
`C=C(C)[C@H]1Cc2c(ccc3c2O[C@@H]2COc4cc(OC)c(OC)cc4[C@@H]2C3=O)O1`: the compound was called inactive.
On to `CCCOCC(=Nc1ccc(Cl)cc1C(F)(F)F)n1ccnc1`, for which the AC50 was 23.1 µM (active).
With `COP(=O)(OC)SCn1c(=O)oc2cc(Cl)cnc21`, the AC50 was 76.2 µM (active).
With `COP(=O)(OC)C(O)C(Cl)(Cl)Cl` (configuration not stated), the AC50 was 76.5 µM (active).
For `CCOP(=S)(OCC)OC(Cl)C(Cl)(Cl)Cl` (configuration not stated), the AC50 was 76.4 µM (active).
In the case of `CC(=NC#N)N(C)Cc1ccc(Cl)nc1`, the compound was classed as inactive.
`CCC(CC)Nc1c([N+](=O)[O-])cc(C)c(C)c1[N+](=O)[O-]`: the AC50 is 76.8 µM (active).
On the same count and under the same terms, next, `CC(C)N(C(=O)SCC(Cl)=C(Cl)Cl)C(C)C`: 77.3 µM (active).
Take `CCOC(=O)CC(SP(=O)(OC)OC)C(=O)OCC` (configuration not stated): the compound was called inactive.
As to `CCOP(=S)(Oc1cnc(C(C)(C)C)nc1)OC(C)C` (configuration not stated), the AC50 was 81.4 µM (active).
With `O=c1ccc(=O)[nH][nH]1`, the compound was classed as inactive.
`Nc1nc(N)nc(NC2CC2)n1`: the compound was classed as inactive.
`CCOP(=O)(OCC)Oc1cc(C)nc(C(C)C)n1`: the result was inactive.
Turning to `COP(=O)(NC(C)=O)SC` (configuration not stated), the call was inactive.
For `CC1=NNC(=O)N(/N=C/c2cccnc2)C1`, the compound was classed as inactive.
For `CC[C@H](C)[C@H]1O[C@]2(C=C[C@@H]1C)C[C@@H]1C[C@@H](C/C=C(\C)[C@@H](O[C@H]3C[C@H](OC)[C@@H](O[C@H]4C[C@H](OC)[C@@H](NC)[C@H](C)O4)[C@H](C)O3)[C@@H](C)/C=C/C=C3\CO[C@@H]4[C@H](O)C(C)=C[C@@H](C(=O)O1)[C@]34O)O2`, the AC50 is 1.82 µM (active).
